High-throughput results: PubChem BioAssay, National Center for Advancing Translational Sciences (NCATS)
The list is not random: actives were taken first. Their share in the collection is about 6.9%.
L3MBTL1 block: blocks human L3MBTL1; Q9Y468; AID 485360; 230,000 tested, 0.66% active; AlphaScreen L3MBTL1–H3K9me1 peptide binding; Potency, µM (top dose mostly 57.1 µM), without a hit: top-dose activity, negative = inhibition, actives largely listed as inhibitors; further: on the % scale 0 is the no-effect control and ±100 the full control effect; nearly all actives have a fitted effect of over 60% in size
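L3MBTL1 50 nM + b-AHA-H3(1-15)K9me1 75 nM, 30 min RT; compound added, 30 min RT; streptavidin donor/Ni-chelate acceptor beads 10 ug/mL each final, 30 min RT dark; AlphaScreen read.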
BAZ2B block: BAZ2B (human) inhibition. Q9UIF8. AlphaScreen BAZ2B-H3K14Ac peptide displacement. Potency, µM (doses to about 114 µM), for inactives: at the highest dose activity change, negative = inhibition, most hits filed as inhibitors. 360,000 tested, 4.4% active. AID 504333; further: on the % scale 0 is the no-effect control and ±100 the full control effect; nearly all actives have a fitted effect of over 60% in size
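AlphaScreen displacement of biotin-H3(5-23)K14Ac peptide (50 nM final) from BAZ2B (50 nM final) in PBS pH 7.4, 0.01% Tween-20; complex preformed 30 min RT, then compounds (top 110 uM) 30 min RT, beads 20 min dark.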
PLK1 PBD inh: inhibitors of human PLK1 polo-box domain binding; Potency, µM, inactives show max response, negative = inhibition, usual class: inhibitors; Plk1 PBD binding of FITC phosphopeptide, fluorescence polarization; AID 720504; 360,000 tested, 2.8% active; P53350; further: series mostly up to about 57 µM; on the % scale 0 is the no-effect control and ±100 the full control effect; nearly all actives have a fitted effect of over 65% in size
Target sequence (P53350 whole entry, looked up, the tested form may be a part): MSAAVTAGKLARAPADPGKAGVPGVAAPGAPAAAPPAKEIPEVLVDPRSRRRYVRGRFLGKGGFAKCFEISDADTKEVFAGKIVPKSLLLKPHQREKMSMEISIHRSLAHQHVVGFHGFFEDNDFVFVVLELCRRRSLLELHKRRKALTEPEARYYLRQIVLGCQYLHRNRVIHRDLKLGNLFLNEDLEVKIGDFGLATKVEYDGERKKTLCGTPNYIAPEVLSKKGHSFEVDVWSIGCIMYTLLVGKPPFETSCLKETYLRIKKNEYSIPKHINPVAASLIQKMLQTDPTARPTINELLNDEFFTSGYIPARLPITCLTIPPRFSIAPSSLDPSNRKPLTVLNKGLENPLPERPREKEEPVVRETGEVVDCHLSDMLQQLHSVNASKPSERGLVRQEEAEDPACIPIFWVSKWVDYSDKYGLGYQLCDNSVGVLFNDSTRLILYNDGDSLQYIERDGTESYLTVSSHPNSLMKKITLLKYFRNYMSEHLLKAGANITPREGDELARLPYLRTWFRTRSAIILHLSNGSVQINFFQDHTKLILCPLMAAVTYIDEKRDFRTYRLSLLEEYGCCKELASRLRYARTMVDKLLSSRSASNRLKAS
HP1b chromo inh: inhibitors of HP1-beta chromodomain binding to methylated histone tails. AlphaScreen HP1-beta / biotin-H3K9me3 peptide binding. Potency, µM (highest dose often 114 µM), for the others: at the top dose activity change, negative = inhibition, usual class: inhibitors. 390,000 tested, 0.56% active. AID 540317; further: nearly all actives have a fitted effect of over 70% in size
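Compound inhibition of the preformed complex between 50 nM HP1-beta and 50 nM biotinylated H3K9me3 peptide was read by AlphaScreen. Buffer was PBS pH 7.4 with 0.01% Tween-20. Incubations ran 30 min at room temperature, with 10 ug/mL donor/acceptor beads.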
JMJD2A Tudor: JMJD2A Tudor domain (human) inhibition | AlphaScreen JMJD2A-Tudor / H3K4me3 peptide binding | Potency, µM (highest dose often 114 µM), for inactives: at the top dose activity change, negative = inhibition, actives largely listed as inhibitors | 390,000 tested, 4.4% active | AID 504339; further: on the % scale 0 is the no-effect control and ±100 the full control effect; nearly all actives have a fitted effect of over 50% in size
VDR inhibitor: inhibitors of human vitamin D receptor. P11473. VDR-SRC2-3 peptide fluorescence polarization, 2 h. Potency, µM, inactives show max response, negative = inhibition, usual class: inhibitors. 400,000 tested, 0.93% active. AID 504847; further: on the % scale 0 is the no-effect control and ±100 the full control effect
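FP read-out; VDR + SRC2-3 coactivator peptide; 23 nl compound by pintool; 2 h RT incubation; reagents held at 4 deg C, protected from light.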
An asterisk follows results filed as active; ? = inconclusive; / = not tested or not shown; [ ] = remark or other dose. The call rests on the fitted dose curve; in most records, active means well fitted curve in the direction sought with a large enough effect; inconclusive means small, poorly fitted or top-dose-only effect, or another doubt; inactive means no such curve, though single readings can be large; an effect the other way counts as inactive or inconclusive. Potency means the concentration at half of the fitted maximal effect.

SMILES	L3MBTL1 block	BAZ2B block	PLK1 PBD inh	HP1b chromo inh	JMJD2A Tudor	VDR inhibitor
O=C(Cc1ccc(F)cc1)Nc1nnc2n1CCS2	/	56µM*	/	6%[57 µM]	?	7%
Cc1ccccc1CSc1ncc(Cl)c(C(=O)Nc2nc3ccc(F)cc3s2)n1	/	1%	/	8%	-17%	6%
Cc1ccc(C)c(N2CCN(C(c3ccncc3)c3nnnn3Cc3ccccc3)CC2)c1 (stereo not drawn)	0%	?	-16%	4%	79µM*	-44%
COCCn1c(-c2ccc(OC)cc2)cnc1SCC(=O)Nc1cccc2ccccc12	?	18µM*	0%	-47%	25µM*	12%
O=C1CSc2cc(Cl)ccc2N1	/	/	11µM*	?	-2%	?
COc1ccc(N2CCN(C(=O)CN(c3ccc(OC)cc3)S(=O)(=O)c3ccccc3)CC2)cc1	/	?	-1%	-18%	?	8%
Cc1ccc(C(=O)CSC2=C(C#N)C(c3ccco3)CC(=O)N2)c(C)c1 (stereo not drawn)	?	/	-22%	-40%	50µM*	-8%
COc1ccccc1N1CCN(Cc2cc(=O)n3ccsc3n2)CC1	8%	0%	-11%	19%	-16%	11%
CCOC(=O)c1cccc(NS(=O)(=O)c2ccc3[nH]c4c(c3c2)CCCC4)c1	/	40µM*	/	?	28µM*	-1%
N#CC(C#N)=c1ccc2c(c1)NC1(CCCCC1)N=2	28µM*	13µM*	-8%	32µM*	22µM*	?
CCC(C)n1c(NC(=O)c2ccccc2)c(C#N)c2nc3ccccc3nc21 (stereo not drawn)	6.3µM*	13%	17%	91%	11%	?
O=C(CSc1nccn1-c1ccc(Cl)cc1)N1CCCc2ccccc21	-20%	35µM*	-4%	?	?	1%
CC1=NN(c2ccccc2)C(=O)/C1=C/c1ccc(-c2ccc(C)c(C(=O)O)c2)o1	/	/	4.7µM*	?	40µM*	?
Oc1ccc(-c2n[nH]c(=S)n2Cc2ccccc2)cc1	-1%	1%	-20%	-8%	32µM*	-11%
Cc1ccccc1NC1=C/C(=N\S(=O)(=O)c2ccc(C(=O)O)cc2)c2ccccc2C1=O	/	13µM*	-28%	45µM*	40µM*	?
CCC1OC(=O)C(C)[C@@H](O[C@H]2C[C@@](C)(OC)C(O)C(C)O2)C(C)[C@@H](O[C@@H]2OC(C)CC(N(C)C)C2O)[C@@](C)(O)CC(C)CN(C)C(C)C(O)[C@]1(C)O (stereo partly drawn)	/	/	/	/	/	-7%
CCOC(=O)c1c(NC(=O)c2cc(Cl)ccc2Cl)sc2c1CCCC2	/	7%	/	143%	53%	-29%
CC1CCCCN1C(=O)COc1ccccc1F (stereo not drawn)	8%	8%	27µM*	-5%	56µM*	2%
O[C@@H]1CO[C@H]2C1OC[C@@H]2O (stereo partly drawn)	/	/	/	/	/	-23%
CC(C)[C@H](NC(=O)C1CC(=O)N(c2ccc(F)cc2)C1)C(=O)N1CCCCC1 (stereo partly drawn)	/	3%	3.4µM*	13%	?	?
O=c1[nH]c2ccccc2nc1/C=C/c1ccc(Cl)cc1	/	-3%	3.4µM*	8%	10µM*	22µM*
Cc1ccc2nc3sc(C(=O)Nc4ccc(F)cc4)cc3cc2c1	-2%	?	/	16%[57 µM]	40µM*	8%
COc1ccc(-n2c(NC(=O)c3ccc(Br)o3)c(C#N)c3nc4ccccc4nc32)cc1	17%	?	/	/	/	/
CCOc1ccc(NC(=O)COc2ccc(S(=O)(=O)NC3CCCCC3)cc2)cc1	/	-8%	/	17%	-16%	-9%
CCOC(=O)C1(C)CCCCCN1C(=O)c1ccco1 (stereo not drawn)	/	/	-5%	/	/	/
Cc1ccc(NC(=O)CCSc2nc(-c3ccc4c(c3)OCO4)cc(C(F)(F)F)n2)cc1	/	4%	/	32%	2%	-10%
COc1ccccc1C1C=C(c2ccc(Cl)cc2)Nc2nc(N3C(=O)CCC3=O)nn21 (stereo not drawn)	0%	/	-30%	17%	45µM*	0%
CCNC(=O)C1CCCN(C(=O)c2ccc3ccccc3c2)CC1 (stereo not drawn)	/	/	-15%	/	/	/
